Measured potencies and affinities stand elsewhere. The source made the active and inactive calls. The rule behind the calls is not given here.
experiment: yeast V-ATPase proton pumping modulator potency, dose response, S. cerevisiae, pHLuorin, cherry pick 1 (AID 588596); conditions: S. cerevisiae pHLuorin vacuolar pH fluorescence; series mostly up to 33.1 µM; response, % activation: at the top concentration

response, % activation, inactive:
CCOC(=O)Cn1c(=O)c(-c2cc(Br)ccc2N)nc2ccccc21 14.8%
O=C(N1CCCC1)C12CCC3CC(CC(C3)C1)C2 -5%
O=C(CCSC1=NCCCN1)c1ccc(F)cc1 12.9%
Cc1cccc(N=Cc2[nH]c3ccc(Br)c(Cl)c3c2O)c1 -0.84%
